# From ChEMBL document CHEMBL1201862, “PubChem BioAssay data set” (2004)
# In all, about 150,000 compounds went through this assay and about 6,500 (4.3%) were called active. Inconclusive results (about 12%) are left out. The rule behind the calls is not given here. Many of the other results were omitted from the sample, so actives are more common in it than they were.
# Target: T1, 15-hydroxyprostaglandin dehydrogenase [NAD(+)] (Homo sapiens) (UniProt P15428)
# T1 sequence (whole entry): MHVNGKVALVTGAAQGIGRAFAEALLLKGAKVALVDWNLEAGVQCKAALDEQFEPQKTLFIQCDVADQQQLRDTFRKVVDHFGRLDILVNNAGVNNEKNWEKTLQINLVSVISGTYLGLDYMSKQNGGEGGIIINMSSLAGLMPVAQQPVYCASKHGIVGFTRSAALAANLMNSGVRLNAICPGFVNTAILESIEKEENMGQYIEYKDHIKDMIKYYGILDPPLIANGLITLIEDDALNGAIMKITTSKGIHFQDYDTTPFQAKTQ
row,Compound,Potency
1,O=C(O)c1cc(/N=N\c2ccc(S(=O)(=O)Nc3ccccn3)cc2)ccc1O,14.1 µM (active)
2,O=C(O)c1cc(/N=N/c2ccc(S(=O)(=O)Nc3ccccn3)cc2)ccc1O,15.8 µM (active)
3,O=C(/C=C\c1ccco1)Nc1nc(-c2ccccc2)cs1,inactive
